PubChem BioAssay AID720706 (Broad Institute, 2013)
About 5,500 (1.6%) of roughly 350,000 compounds were called active.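 Rule for the calls: active = significant combined selectivity score with lowered wild-type GFP, culture density cut under 30%, mutant RFP and density less affected; inactive = any of these conditions unmet.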 Many of the other results were omitted from the sample, so actives are more common in it than they were.

Assay: GFP drop in mixed WT/humanized-ribosome E. coli culture – GFP/RFP fluorescence, OD600, single point, bacterial rRNA inhibitor project, primary screen (AID 720706)
Conditions: E. coli WT GFP vs humanized-ribosome RFP mutants, 24 h; GFP signal change (wild-type ribosome): stronger effect = lower value, DMSO median 0, no signal -100; OD600 change: measured here: OD600 growth, DMSO median 0, no signal -100; RFP signal change: measured here: RFP humanized mutant strains, DMSO median 0, no signal -100, concentration not given here

Structure (SMILES) | GFP signal change (wild-type ribosome) | OD600 change [%] | RFP signal change [%]
O=C(CCCN1CCc2[nH]c3ccc(F)cc3c2C1)c1ccc(F)cc1 | -28.2% (active) | -21.9 | 3.29
O=[N+]([O-])c1cc(C(F)(F)F)ccc1NCCc1ccncc1 | 1.68% (inactive) | 6.66 | -1.21
CCC(C)(C)NC(=O)/C=C/c1cc(OC)c(OC)c(S(=O)(=O)N2CCc3ccccc32)c1 | 25% (inactive) | 13.4 | -10.2
COCC#Cc1ccc([C@@H]2[C@@H](CO)N3C(=O)CN(C(=O)Nc4cc(F)ccc4F)C[C@@H]23)cc1 | -10.5% (inactive) | -5.07 | 3.1
CCOC(=O)C1(CCOc2ccccc2)CCN(Cc2cc(OC)cc(OC)c2)CC1 | -33.8% (active) | -25.8 | -6.01
C[C@@H]1CCCCO[C@H](CN(C)S(=O)(=O)c2ccc(Cl)cc2)[C@H](C)CN([C@@H](C)CO)C(=O)c2cc(NS(=O)(=O)c3cn(C)cn3)ccc2O1 | -4.15% (inactive) | -10.5 | 3.24
COC(=O)c1c(-c2ccc(C)cc2)csc1N | -1.07% (inactive) | -0.1 | 43.8
COc1ccc(-c2ccc([C@@H]3[C@@H](CO)N4C(=O)CN(Cc5ccccc5)C[C@@H]34)cc2)cc1 | 0.0065% (inactive) | -2.91 | 0.737
Clc1ccc(Nc2ccc3ccccc3n2)cc1 | -54.6% (active) | -30 | -18
COc1cccc(-c2ccc([C@H]3[C@H](CO)N4CCCCN(S(=O)(=O)c5cccs5)C[C@@H]34)cc2)c1 | -0.886% (inactive) | -0.41 | 0.565
C[C@@H]1CN([C@H](C)CO)C(=O)c2cc(NC(=O)CCN3CCOCC3)ccc2O[C@H]1CN(C)Cc1ccc(Oc2ccccc2)cc1 | -0.524% (inactive) | 2.21 | -0.41
COc1ccc(-n2cc(CNC3CCOCC3)c(-c3cccc(F)c3)n2)cc1 | -30.4% (active) | -24.4 | -1.67
CCN(CC)CCN(C(=O)c1cc(Cl)sc1Cl)c1nc2cc3c(cc2s1)OCO3 | 4.27% (inactive) | -1.1 | -0.673
Cc1cccc(NC(=O)Nc2ccc3c(c2)OCO3)n1 | 0.76% (inactive) | 7.09 | -5.02
O=C(Nc1cccc(Cl)c1)N1C[C@@H]2[C@H](c3ccccc31)[C@H](CO)N2C(=O)C1CC1 | -55.8% (inactive) | -75.7 | -10.1
O=C(O)c1ccc(-n2nc(-c3ccccc3)c3ccccc3c2=O)cc1 | 2.07% (inactive) | -9.56 | -1.61
COc1ccc(NC(=O)N(C)C[C@H]2OCCCC[C@H](C)Oc3ccc(NC(=O)NC4CCCCC4)cc3C(=O)N([C@@H](C)CO)C[C@@H]2C)cc1 | 1.21% (inactive) | 2.03 | 2.63
OC[C@@H]1CN(Cc2ccc(F)cc2)C[C@H](n2cnc3c(NC4CCCC4)ncnc32)O1 | -15.1% (inactive) | -8.49 | 0.518
C=CCOc1ccc(/C=C2\SC(=S)N(CCC(=O)O)C2=O)cc1 | -32.4% (active) | -18.9 | -4.79
C[C@@H]1CN([C@@H](C)CO)C(=O)c2cccc(N(C)C)c2O[C@@H]1CN(C)S(C)(=O)=O | 0.068% (inactive) | 11.7 | 1.6

Structure (SMILES) | GFP signal change (wild-type ribosome) | OD600 change [%] | RFP signal change [%]
CCc1cc2cc(OC)ccc2nc1SCC(=O)Nc1cc(OC)c(OC)cc1C(=O)O | -19.8% (active) | -8.13 | -0.961
O=C(c1ccc(N2CCOCC2)c([N+](=O)[O-])c1)N1CCN(c2ccccc2F)CC1 | -19.6% (inactive) | -35.6 | -4.01
CCCNC(=O)C[C@@H]1CC[C@H]2[C@@H](COc3ccc(NC(=O)C4CCCC4)cc3C(=O)N2C)O1 | 2.97% (inactive) | 3.62 | 0.145
O=c1[nH]c(CSc2ccccc2)nc2c1oc1ccccc12 | 4.21% (inactive) | 3 | -8.61
CCC(=O)N1CC(=O)N2[C@H](CO)[C@@H](c3ccc(-c4ccc(C(=O)N(C)C)cc4)cc3)[C@@H]2C1 | -0.311% (inactive) | -1.8 | 0.455
C/C=C/c1cccc(-c2nc(C(=O)NCCN3CCCC3)cc3c2[C@@H](CCO)N([S@](=O)C(C)(C)C)C3)c1 | 6.3% (inactive) | -2.18 | -0.457
O=C(Nc1ccc(Br)cn1)c1ccc([N+](=O)[O-])o1 | -3.84% (inactive) | -3.66 | -3.37
CC[C@]1(C(=O)OC)[C@H]2C(=O)N(Cc3ccccc3)C(=O)[C@H]2[C@H]2CN=C(SCc3ccccc3)N21 | -30.1% (inactive) | -42.8 | -8.47
C[C@@H](O)C#Cc1ccc([C@H]2[C@H]3CN(C(=O)c4ccc5c(c4)OCO5)CCCCN3[C@H]2CO)cc1 | 3.47% (inactive) | -9 | 2.17
COc1cccc(N2C(=O)CN(Cc3ccccc3)C2=S)c1 | -8.56% (inactive) | -0.07 | 3.96
O=C(N/N=C/c1ccc(OCc2ccccc2)cc1)c1ccc(O)cc1 | -18.6% (active) | 6.25 | 7.26
O=C(Nc1cccc(F)c1)N1CC(=O)N2[C@H](CO)[C@H](c3ccc(C#CC4CC4)cc3)[C@@H]2C1 | 4.76% (inactive) | 3 | 11.4
CN(C)C(=O)c1coc2nc3ccccc3nc12 | 12.4% (inactive) | 6.11 | -0.0205
CCc1cc(C(=O)OC)c(NC(=O)CC2Sc3ccc(C(F)(F)F)cc3NC2=O)s1 (configuration not stated) | 0.188% (inactive) | 4.88 | -2.55
C[C@@H]1CN([C@@H](C)CO)S(=O)(=O)c2ccc(C#Cc3ccc(F)cc3)cc2O[C@@H]1CN(C)CC1CC1 | 3.12% (inactive) | -6.33 | 12.1
O=C(NCc1nnnn1-c1ccc(Cl)cc1)c1ccc2c(c1)OCO2 | 5.87% (inactive) | 4.9 | -2.26
O=C1[C@H](Cc2ccc(C(F)(F)F)cc2)CCn2nncc2COC[C@@H]2CCCCN12 | -1.75% (inactive) | -2.21 | -0.899
COc1ccccc1NC(=O)N[C@H]1CC[C@H](CCNS(=O)(=O)c2ccc(Cl)cc2)O[C@H]1CO | -12.2% (inactive) | -10.8 | 7.75
C[C@@H]1CN([C@H](C)CO)C(=O)c2cc(NC(=O)Nc3ccccc3)ccc2O[C@@H](C)CCCCO[C@@H]1CN(C)S(=O)(=O)c1ccc(F)cc1 | 1.72% (inactive) | -2.21 | -3.62
